PriA SSB inh – inhibitors of Klebsiella pneumoniae PriA binding to SSB C-terminal tail, primary screen, biochemical, AlphaScreen; PriA–SSB C-terminal tail interaction (Klebsiella pneumoniae); AlphaScreen SSBct-PriA binding, biotinylated peptide; inhibition, % at 33 µM; 430,000 tested, 0.6% active; in the data active = inhibition mostly above about 37%, no sharp cut-off; inactive = mostly below about 20%;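 also: plate controls were negative control peptide for no effect and reference peptide for full effect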
ugtP null kill – growth inhibition of ugtP-null S. aureus, primary screen, RN4220 ugtP deletion, OD600; 16 h; growth inhibition, % (test concentration not listed); AID 1259309, 2017; 330,000 tested, 0.54% active; in the data active = growth inhibition above about 68%;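 also: plate controls were untreated wells for no effect and antibiotic for full effect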
RN4220 kill – growth inhibition of S. aureus RN4220, primary screen, OD600; AID 1259311, 2017; 16 h; 330,000 tested, 0.33% active; inhibition, % (test concentration not listed); in the data active = inhibition above about 85%;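 also: plate controls were untreated cells for no effect and reference antibiotic for full effect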
Starred values were filed as active, the others as inactive; nt = no result given; + = active, no number; ! = not active in a repeat. Most compounds without a hit are left out; they make up all but 1% or so of the library.

SMILES	PriA SSB inh	ugtP null kill	RN4220 kill
O=C(CC1CCCCN1S(=O)(=O)c1cccs1)Nc1nc2ccccc2s1 (stereo not drawn)	18.0	nt	nt
O=[N+]([O-])c1cc2cccnc2c2ncccc12	48.4*	-2.1	3.5
CC(=O)N1N=C(c2cccc(NS(C)(=O)=O)c2)C[C@H]1c1ccc2c(c1)OCO2	2.0	nt	nt
COc1cn(C)c(C(=O)Nc2ccc(F)c(F)c2)cc1=O	-11.0	nt	nt
O=C(Nc1ccc(N2CCCC2)c(Cl)c1)c1ccc([N+](=O)[O-])o1	44.6*	88.4	33.3
COc1ccc(C)c2sc(N(CCN(C)C)C(=O)c3ccc4ccccc4c3)nc12	43.0*!	-19.3	-7.6
O=C(NCCn1nc(-c2ccco2)ccc1=O)NC1CCCCC1	-9.0	nt	nt
O=C(Cc1ccc(Cl)cc1)NCCOc1cccc(C(F)(F)F)c1	-21.0	nt	nt
CC(C)Cn1c(=O)c(C(=O)NN=Cc2cccc(F)c2)c(O)c2ccccc21	-15.9	99.1*	100.5*
CCCCn1c(=O)c(C(=O)Nc2ccccc2S(N)(=O)=O)c(O)c2ccccc21	-13.3	61.5	92.7*
CCC(=O)N1CCN(c2ccc(NC(=S)NC(=O)c3ccc(OC)c([N+](=O)[O-])c3)cc2)CC1	13.6	59.1	2.3
CCNc1nc(NCC)nc(OCC(=O)O)n1	0.8	2.1	2.0
N#Cc1ccccc1NC(=O)C(=O)NCc1ccco1	-3.0	nt	nt
Cc1cc2ccccc2cc1C(=O)c1ccccc1	-16.8	77.8	4.7
COc1cc(NC(=O)Nc2nccn(-c3cccc(Cl)c3)c2=O)cc(OC)c1	0.0	nt	nt
Nc1c(N)c2cccnc2c2ncccc12	94.9*	nt	nt
CN(C)CCCN(C(=O)c1ccc(S(=O)(=O)N2CCCc3ccccc32)cc1)c1nc2c(F)cc(F)cc2s1	-15.0	nt	nt
CCn1cc(C(=O)NCc2cccnc2)c(=O)c2cc(F)c(N3CCN(C(=O)c4ccco4)CC3)cc21	7.2	100.1*	96.1*
Cc1c(Cl)cnn1CC(=O)NC1C(=O)N2C(C(=O)O)=C(CSc3nnnn3C)CSC12 (stereo not drawn)	-3.1	100.5*	100.2*
CC(=O)N1CCC2(CC1)CC(=NNC(=S)Nc1ccccc1C)c1cc(O)ccc1O2	11.9	5.1	5.8
N#CCc1ccc(NC(=O)/C=C/c2ccc([N+](=O)[O-])o2)cc1	0.2	100.4*	100.7*
O=C(c1ccc(S(=O)(=O)N2CCCC2)cc1)N1CCC(Oc2ncccc2Cl)CC1	-1.0	nt	nt
COc1cccc(-c2ccc(=O)n(CCCC(=O)NCc3ccccc3Cl)n2)c1	39.0*	nt	nt
O=[N+]([O-])c1ccc(Cl)c2ncccc12	52.8	nt	nt
O=C(c1cc2ccccc2[nH]1)N1CCN(c2cc(C(F)(F)F)ncn2)CC1	-25.0	nt	nt
SMILES	PriA SSB inh	ugtP null kill	RN4220 kill
Oc1ccc(C=NNc2ccnc3cc(Cl)ccc23)c(O)c1	-6.8	10.4	9.7
COc1ccccc1/C=C1\SC(=S)N(NS(=O)(=O)c2ccccc2)C1=O	-1.8	69.7	87.5*
O=c1cc(O)nc(-c2ccccn2)[nH]1	44.7	nt	nt
O=C(NNC(=O)c1ccccc1[N+](=O)[O-])c1ccccn1	-16.0	-5.0	8.4
Cc1ccc(-c2nnc(Oc3ccc(NC(=O)c4cccs4)cc3)c3ccccc23)cc1	-10.0	nt	nt
Cc1ccc2c(c1)c(-c1ccccc1)c(-c1ccccc1)n2C[C@H](O)Cn1c(C)cc(C)nc1=O	-17.0	nt	nt
NC(N)=NS(=O)(=O)c1ccc(NC(=S)NC(=O)c2ccccc2)cc1	2.2	+	92.7
O=C(NCc1ccc2c(c1)OCO2)C(=O)NC[C@@](O)(c1cccs1)C1CC1	-19.0	nt	nt
O=C(Nc1cccc(Cl)c1)c1cc(N=Nc2ccc([N+](=O)[O-])cc2Cl)ccc1O	0.2	99.6*	94.4*
COc1cccc(NC(=O)Nc2nc(-c3ccccc3)cs2)c1	-2.0	nt	nt
COCCCNC(=S)NNC(=O)c1ccccc1Br	-18.7	-0.2	3.0
CSc1cccc(-n2nnc(C(=O)OCc3nc(-c4ccc(C)cc4)oc3C)c2C)c1	-16.0	nt	nt
COc1ccc2nc(NC(=O)Nc3ccccc3)sc2c1	-6.1	-25.2	1.1
c1ccc(-c2nc3ccccc3[nH]2)nc1	-3.5	-6.0	2.0
CSC1CC2CCC(C1)N2C(=O)c1cnc(C)cn1 (stereo not drawn)	-22.0	nt	nt
CCNc1nc(NCC)nc(C(=O)NN)n1	82.8*	-3.7	2.9
Cc1cccc(OCc2n(CC(=O)OC3CC(C)CCC3C(C)C)c3ccccc3[n+]2C)c1 (stereo not drawn)	-11.6	nt	nt
COc1ccc2nc(N(CCCn3ccnc3)C(=O)Cc3ccc(F)cc3)sc2c1	39.0*	nt	nt
Cc1c(Cl)cccc1S(=O)(=O)N1CCC2(CC(=O)c3ccccc3O2)C1 (stereo not drawn)	8.0	nt	nt
O=C(O)c1cccc(-n2cccn2)c1	-6.0	nt	nt
COc1ccc(-c2n[nH]c(C(F)(F)F)c2-c2cc3ccccc3o2)c(O)c1	21.7	100.3*	100.4*
Cc1cc(=O)[nH]c(-n2nc(C)cc2C)n1	-10.6	-0.8	2.2
Clc1ccc(OCc2nc(-c3ccccn3)no2)c(Br)c1	-10.7	8.8	14.3
O=C(CN1CCCc2ccccc21)N/N=C\c1ccccc1O	15.0	nt	nt
Cc1nnc(NC(=O)CSc2ccc(-c3ccccn3)nn2)s1	56.2*	-6.7	4.0
SMILES	PriA SSB inh	ugtP null kill	RN4220 kill
CC(N=Cc1cccc(O)c1O)c1ccccc1 (stereo not drawn)	8.0	2.5	5.1
COc1ccc(Cl)cc1NC(=O)CN(C)C(=O)c1ccc(OCc2ccccc2)c(OC)c1	0.7	-7.2	-1.6
CC(C)(C)c1ccc(C(=O)N/C(=C/c2ccco2)C(=O)NCCCn2ccnc2)cc1	63.2*	nt	nt
O=C(N/N=C\c1cc([N+](=O)[O-])ccc1O)C12CC3CC(CC(C3)C1)C2	-4.0	nt	nt
Cc1[nH]c2ccccc2c1C(=O)CSc1nccc(=O)[nH]1	2.0	6.7	6.5
CCOc1ccc(NC(=O)CSc2ccc(-c3ccccn3)nn2)cc1	16.2	3.7	4.8
Cc1nnc(NC(=O)Cc2csc(SCC(=O)c3ccc(F)cc3)n2)s1	10.0	nt	nt
Cc1ccc(NC(=S)NNc2ncc(C(F)(F)F)cc2Cl)cc1	2.1	-2.0	7.9
O=C(CSc1ncc(CO)n1CC(=O)NC1CC1)Nc1cc(C(F)(F)F)ccc1Cl	9.0	nt	nt
O=C(Nc1nc(-c2ccccn2)cs1)C1CCCC1	13.8	8.5	7.0
COc1c(N2CCN(C(=S)NC3CC4CCC3C4)C(C)C2)c(F)cc2c(=O)c(C(=O)O)cn(C3CC3)c12 (stereo not drawn)	-10.1	100.1*	100.4*
COc1ccc(Br)c(C(=O)N2CCC(c3nnc(C(C)C)o3)CC2)c1	5.0	nt	nt
C=CCNc1sc(C(=O)c2ccccc2)c(N)c1-c1nc2ccccc2s1	54.1*	-16.4	3.0
Nc1c(NC2CCCCC2)c2ccccc2oc1=O	50.0*!	1.3	-0.4
COc1ccc(C(=O)NCCn2ncc3c(=O)n(Cc4cccc(C)c4)cnc32)c(OC)c1	1.0	nt	nt
C=CCn1c(SCCC(=O)Nc2nc(-c3ccccc3)ns2)nc2scc(-c3ccc(F)cc3)c2c1=O	-3.0	nt	nt
COC(=O)c1ccc(C(=O)Nc2nnc(-c3ccc(S(C)(=O)=O)cc3)o2)cc1	-10.0	nt	nt
O=C(NN=Cc1ccc([N+](=O)[O-])s1)c1ccncc1	4.5	20.5	26.4
COc1ccc(-c2cc3c(=O)[nH]nc(SCC(=O)c4ccc5c(c4)OCO5)n3n2)cc1OC	-18.0	nt	nt

Source: PubChem (several laboratories)
